Results taken from PubChem BioAssay (Tox21).
Values joined by “and” are separate entries in the source; they are usually repeats but may differ in a detail not shown here. Equal entries are not always repeated. Results filed as inconclusive are left out. A call without a number means that no potency is given here. Active and inactive are the calls of the source. Unless noted, the call rests on the fitted dose curve.

Experiments:
[1] = Nuclear factor erythroid 2-related factor 2/antioxidant responsive element (Nrf2/ARE) small molecule agonists: qHTS cell viability counter screen in human keratinocytes (AID 1919968; active means well fitted curve in the direction sought with a large enough effect in the repeat runs; an effect the other way counts as inactive or inconclusive; further: nearly all actives have a fitted effect of over 55% in size)
Procedure, shortened: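 HaCaT ARE reporter line, 1,500 cells/well; 5 h settle, 37 C/5% CO2; cpd in DMSO pinned; 23 h exposure; CellTiter-Fluor, 1 h; fluorescence.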

[2] = Nuclear factor erythroid 2-related factor 2/antioxidant responsive element (Nrf2/ARE) small molecule agonists: luciferase reporter gene qHTS assay in human keratinocytes (AID 1919969); further: nearly all actives have a fitted effect of over 35% in size; further: potency means the concentration at half of the fitted maximal effect
[3] = target: Gonadotropin-releasing hormone receptor (Homo sapiens) (UniProt P30968); experiment: Human gonadotropin-releasing hormone receptor (GnRHR) small molecule agonists, calcium flux assay in GnRHR-HEK293 cells (AID 1920063); further: nearly all actives have a fitted effect of over 35% in size
Procedure, shortened: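 GnRHR-HEK293, 1500 cells/well, 18 h 37 C/5% CO2; Ca dye 1 h 37 C; cpd pinned (DMSO), agonist mode; kinetic FL 480/540, 3 min, 1 s reads; 15 conc, n=3.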

[4] = target: KiSS-1 receptor (Homo sapiens) (UniProt Q969F8); experiment: Human kisspeptin (KISS1R) small molecule agonists, calcium flux assay in KISS1R-HEK293 cells (AID 1920064; active means well fitted curve in the direction sought with a large enough effect in the repeat runs; an effect the other way counts as inactive or inconclusive)
Procedure, shortened: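 Stable human KISS1R HEK293 line; 18 h plating, 37 C/5% CO2; calcium dye 1 h 37 C; compound pin transfer; kinetic fluorescence Ex/Em 480/540, 3 min.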

[5] = G protein-coupled receptor (GPCR) small molecule agonists, calcium flux assay: HEK293 wild type cell line counter screen (AID 1920065)
Procedure, shortened: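 Kinetic fluorescence at Ex/Em 480/540, recorded every second over 3 min, served as the read-out after compound addition. Each compound was tested at 15 concentrations in triplicate on cells pre-loaded with calcium dye for 1 h.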

[6] = p53 small molecule agonists, cell-based qHTS assay with human liver microsomes (AID 1963577)
Procedure, shortened: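 Fluorescence of the beta-lactamase reporter in p53RE-bla cells, detected with LiveBLAzer substrate (2 h, room temperature, dark), served as the read-out after 16 h compound exposure at 37 C with human liver microsomes and NADPH, each 0.5 mg/mL final.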

[7] = p53 small molecule agonists, cell-based qHTS assay with rat liver microsomes (AID 1963578)
Procedure, shortened: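 Cells carrying a p53 response element–beta-lactamase reporter were plated and rested 5 h, then dosed with compound in DMSO plus rat liver microsomes and NADPH, each at 0.5 mg/mL final. After 16 h at 37 C, LiveBLAzer substrate was added for 2 h.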

[8] = p53 small molecule agonists, cell-based qHTS assay with rat liver microsomes: qHTS cell viability counter screen (AID 1963580); further: nearly all actives have a fitted effect of over 45% in size
Procedure, shortened: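 p53RE-bla HCT-116 cells were exposed 16 h at 37 C to compounds with rat liver microsomes (0.5 mg/mL) and NADPH (0.5 mg/mL). Viability was measured in the same wells as ATP content by CellTiter-Glo luminescence.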

[9] = p53 small molecule agonists, cell-based qHTS assay: qHTS cell viability counter screen (AID 1963581); further: nearly all actives have a fitted effect of over 45% in size
Procedure, shortened: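 HCT-116 p53RE-bla cells, 4,000/well, plated 5 h before compound pin transfer; 16 h at 37 C; bla substrate 2 h RT; then CellTiter-Glo, 30 min RT, luminescence.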

[10] = p53 small molecule agonists, cell-based qHTS assay (AID 1963582; active means well fitted activation curve with a large enough effect in the signal ratio in the repeat runs, not every such curve was filed as active; the % refers to the signal ratio)
Procedure, shortened: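 Reporter line: p53RE-bla. Pre-incubation 5 h, 37 C, 5% CO2; compound (DMSO, pin tool) 16 h, 37 C; B/G FRET substrate 2 h RT; fluorescence intensity read.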

[11] = target: 5-hydroxytryptamine receptor 2A (Homo sapiens) (UniProt P28223); experiment: 5-hydroxytryptamine receptor 2A (HTR2A) small molecule antagonists, cell-based qHTS assay (AID 1963586); further: nearly all actives have a fitted effect of over 45% in size
Procedure, shortened: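 Antagonist-mode intracellular calcium assay: DOI (4 nM) added after 5 min compound pre-incubation at room temperature to dye-loaded HTR2A-CHO cells. Fluorescence followed for 3 min, sampled every second.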

[12] = target: 5-hydroxytryptamine receptor 2A (Homo sapiens) (UniProt P28223); experiment: 5-hydroxytryptamine receptor 2A (HTR2A) small molecule agonists, cell-based qHTS assay (AID 1963587); further: nearly all actives have a fitted effect of over 30% in size
Procedure, shortened: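 CHO cells stably expressing human HTR2A, plated 18 h, loaded with calcium dye 1 h at 37 C. Agonist mode: compounds added and intracellular calcium fluorescence recorded kinetically for 2 min at 1 sec intervals.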

[13] = target: Muscarinic acetylcholine receptor M1 (Homo sapiens) (UniProt P11229); experiment: Cholinergic receptor muscarinic 1 (CHRM1) small molecule antagonists, cell-based qHTS assay (AID 1963588); further: nearly all actives have a fitted effect of over 40% in size; further: potency means the concentration at half of the fitted maximal effect
Procedure, shortened: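 CHRM1-CHO calcium-flux assay, antagonist mode. Cells were seeded 18 h, dye-loaded 1 h at 37 C and given compound for 5 min at RT, then acetylcholine was added at 50nM. FDSS fluorescence was read 3 min; 15 concentrations, three runs.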

[14] = target: Muscarinic acetylcholine receptor M1 (Homo sapiens) (UniProt P11229); experiment: Cholinergic receptor muscarinic 1 (CHRM1) small molecule agonists, cell-based qHTS assay (AID 1963589); further: nearly all actives have a fitted effect of over 35% in size
Procedure, shortened: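 Human M1 in stable CHO line; 18 h plating, 1 h dye load 37 C; cpd added (agonist mode); Ca2+ fluorescence kinetic read, 1 s intervals; 15 conc, 3 runs.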

[15] = cAMP Responsive Elements (CRE) small molecule agonists, cell-based qHTS assay (AID 1963590)
Procedure, shortened: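 HEK 293T CRE-bla, 2,000 cells/well, 18 h preincubation 37 C/5% CO2; cpds (DMSO) pinned, 3 h; LiveBLAzer B/G FRET substrate, 2 h RT.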

[16] = cAMP Responsive Elements (CRE) small molecule antagonists, cell-based qHTS assay (AID 1963591; active means well fitted inhibition curve with a large enough effect in the signal ratio in the repeat runs, not every such curve was filed as active; the % refers to the signal ratio)
Procedure, shortened: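 Beta-lactamase reporter read by FRET substrate (LiveBLAzer B/G) after 2 h at room temperature. CRE-bla HEK293T cells had received compound plus 0.25 uM (final) NKH477 for 3 h at 37 °C.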

[17] = target: D(2) dopamine receptor (Homo sapiens) (UniProt P14416); experiment: Dopamine D2 receptor (DRD2) small molecule agonists, cell-based qHTS assay (AID 1963594); further: nearly all actives have a fitted effect of over 35% in size
Procedure, shortened: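 HEK293 cells stably expressing human DRD2, pre-treated with PDE inhibitor Ro20-1724 (0.1 mM final) and compound 10 min at room temperature, then stimulated with NKH477 (200nM […]) for 30 min. cAMP read by HTRF (665/620 nm).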

[18] = target: D(2) dopamine receptor (Homo sapiens) (UniProt P14416); experiment: Dopamine D2 receptor (DRD2) small molecule antagonists, cell-based qHTS assay (AID 1963595; active means well fitted inhibition curve with a large enough effect in the signal ratio in the repeat runs, with a control signal flat; the % refers to the signal ratio)
Procedure, shortened: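 HEK293 cells stably expressing DRD2 were preincubated with 0.1 mM Ro20-1724, then with compound for 10 min at room temperature. Cells were stimulated with 200 nM NKH477 plus 12 nM quinpirole for 30 min, and cAMP was read by HTRF.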

[19] = target: Beta-2 adrenergic receptor (Homo sapiens) (UniProt P07550); experiment: Adrenergic beta2 receptor (ADRB2) small molecule antagonists, cell-based qHTS assay (AID 1963592); further: series mostly up to about 92 µM; nearly all actives have a fitted effect of over 50% in size
Procedure, shortened: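 Cells (CHO, stable ADRB2 overexpression) incubated 18-20hr at 37C; compounds added from DMSO; agonist mix (1nM isoproterenol, 100uM IBMX, 25uM Ro-20-1724) added; 0.5hr RT; d2-cAMP and anti-cAMP-cryptate added; 1hr RT; 665/615 nm read.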

[20] = p53 small molecule agonists, cell-based qHTS assay with human liver microsomes: qHTS cell viability counter screen (AID 1963579); further: nearly all actives have a fitted effect of over 45% in size
Procedure, shortened: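 Cytotoxicity counter screen: p53RE-bla, 4,000 cells/well; 5 h settle, 37 C/5% CO2; cpd + HLM 0.5 mg/mL + NADPH 0.5 mg/mL (final); 16 h, 37 C; CellTiter-Glo, 30 min RT, luminescence.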

Sequence of KiSS-1 receptor (Homo sapiens) (Q969F8 whole entry, looked up): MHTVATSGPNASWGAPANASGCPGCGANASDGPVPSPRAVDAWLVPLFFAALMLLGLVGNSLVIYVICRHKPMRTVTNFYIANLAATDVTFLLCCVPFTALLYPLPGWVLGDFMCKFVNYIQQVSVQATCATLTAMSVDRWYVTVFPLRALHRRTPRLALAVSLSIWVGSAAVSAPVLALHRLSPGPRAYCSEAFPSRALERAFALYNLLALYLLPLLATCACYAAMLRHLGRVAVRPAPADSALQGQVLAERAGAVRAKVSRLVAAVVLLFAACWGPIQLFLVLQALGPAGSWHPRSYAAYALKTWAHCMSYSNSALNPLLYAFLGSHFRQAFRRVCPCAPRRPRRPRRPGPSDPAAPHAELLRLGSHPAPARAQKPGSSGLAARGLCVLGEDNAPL
Sequence of Gonadotropin-releasing hormone receptor (Homo sapiens) (P30968 whole entry, looked up): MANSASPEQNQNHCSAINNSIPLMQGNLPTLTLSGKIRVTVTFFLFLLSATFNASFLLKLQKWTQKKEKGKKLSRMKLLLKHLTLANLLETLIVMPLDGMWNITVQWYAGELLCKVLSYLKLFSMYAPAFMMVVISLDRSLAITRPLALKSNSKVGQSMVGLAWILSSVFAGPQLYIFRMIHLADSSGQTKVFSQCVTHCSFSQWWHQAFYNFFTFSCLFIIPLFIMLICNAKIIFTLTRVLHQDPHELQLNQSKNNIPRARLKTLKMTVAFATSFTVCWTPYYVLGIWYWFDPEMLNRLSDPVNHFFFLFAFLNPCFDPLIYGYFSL
Sequence of D(2) dopamine receptor (Homo sapiens) (P14416 whole entry, looked up): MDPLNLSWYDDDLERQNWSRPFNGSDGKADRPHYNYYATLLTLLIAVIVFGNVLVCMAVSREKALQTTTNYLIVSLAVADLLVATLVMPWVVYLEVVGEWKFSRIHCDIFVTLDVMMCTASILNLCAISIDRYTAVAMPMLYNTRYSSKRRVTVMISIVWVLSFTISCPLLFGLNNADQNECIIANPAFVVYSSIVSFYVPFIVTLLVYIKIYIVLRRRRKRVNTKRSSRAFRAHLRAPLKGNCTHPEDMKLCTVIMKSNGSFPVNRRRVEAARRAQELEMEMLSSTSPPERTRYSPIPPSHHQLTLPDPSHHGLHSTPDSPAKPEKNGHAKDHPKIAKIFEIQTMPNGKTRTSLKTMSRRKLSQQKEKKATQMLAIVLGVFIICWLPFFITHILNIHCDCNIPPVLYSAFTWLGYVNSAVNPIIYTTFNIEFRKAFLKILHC
Sequence of Muscarinic acetylcholine receptor M1 (Homo sapiens) (P11229 whole entry, looked up): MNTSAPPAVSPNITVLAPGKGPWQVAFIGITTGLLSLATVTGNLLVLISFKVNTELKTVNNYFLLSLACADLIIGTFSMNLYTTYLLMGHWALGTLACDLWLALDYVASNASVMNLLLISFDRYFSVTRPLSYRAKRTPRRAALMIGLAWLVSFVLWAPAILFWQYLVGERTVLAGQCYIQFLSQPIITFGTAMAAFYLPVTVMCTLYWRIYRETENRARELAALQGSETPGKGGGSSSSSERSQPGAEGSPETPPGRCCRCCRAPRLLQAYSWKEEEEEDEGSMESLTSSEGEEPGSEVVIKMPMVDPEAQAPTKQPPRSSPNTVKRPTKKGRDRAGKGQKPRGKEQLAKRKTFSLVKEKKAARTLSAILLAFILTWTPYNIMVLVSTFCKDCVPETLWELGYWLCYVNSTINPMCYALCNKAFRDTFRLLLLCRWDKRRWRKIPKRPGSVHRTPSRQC
Sequence of Beta-2 adrenergic receptor (Homo sapiens) (P07550 whole entry, looked up): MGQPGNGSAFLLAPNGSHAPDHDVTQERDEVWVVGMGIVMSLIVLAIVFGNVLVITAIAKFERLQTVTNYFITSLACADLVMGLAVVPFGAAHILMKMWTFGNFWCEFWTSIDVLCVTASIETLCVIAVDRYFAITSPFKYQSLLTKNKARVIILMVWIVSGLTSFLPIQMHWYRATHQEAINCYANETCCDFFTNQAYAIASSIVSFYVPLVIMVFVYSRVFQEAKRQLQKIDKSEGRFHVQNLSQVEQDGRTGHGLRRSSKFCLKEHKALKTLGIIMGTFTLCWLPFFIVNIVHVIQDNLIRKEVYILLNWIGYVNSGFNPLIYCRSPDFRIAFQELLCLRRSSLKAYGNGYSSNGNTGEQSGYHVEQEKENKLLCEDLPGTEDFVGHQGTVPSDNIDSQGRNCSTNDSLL
Sequence of 5-hydroxytryptamine receptor 2A (Homo sapiens) (P28223 whole entry, looked up): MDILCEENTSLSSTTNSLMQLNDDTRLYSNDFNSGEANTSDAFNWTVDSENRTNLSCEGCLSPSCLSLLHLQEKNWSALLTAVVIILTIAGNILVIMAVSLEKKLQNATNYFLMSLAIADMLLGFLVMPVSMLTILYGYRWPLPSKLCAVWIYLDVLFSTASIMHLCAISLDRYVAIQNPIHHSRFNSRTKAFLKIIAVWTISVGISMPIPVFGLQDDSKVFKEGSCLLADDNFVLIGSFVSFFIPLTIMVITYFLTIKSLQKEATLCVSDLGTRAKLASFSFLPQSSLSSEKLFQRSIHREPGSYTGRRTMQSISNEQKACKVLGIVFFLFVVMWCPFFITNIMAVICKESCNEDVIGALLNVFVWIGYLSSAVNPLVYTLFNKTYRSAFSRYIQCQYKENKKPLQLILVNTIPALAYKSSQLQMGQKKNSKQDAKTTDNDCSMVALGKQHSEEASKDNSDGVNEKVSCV

| Compound | Potency [1] | Potency [2] | Potency [3] | Potency [4] | Potency [5] | Potency [6] | Potency [7] | Potency [8] | Potency [9] | Potency [10] | Potency [11] | Potency [12] | Potency [13] | Potency [14] | Potency [15] | Potency [16] | Potency [17] | Potency [18] | Potency [19] | Potency [20] |
| --- | --- | --- | --- | --- | --- | --- | --- | --- | --- | --- | --- | --- | --- | --- | --- | --- | --- | --- | --- | --- |
| CC(=O)N(c1onc(C)c1C)S(=O)(=O)c1ccc(N)cc1 | inactive | inactive | inactive | inactive | inactive | inactive | inactive | inactive | inactive | inactive | inactive | inactive | inactive | inactive | inactive | inactive | inactive | inactive | – | – |
| Cc1nc(-c2ccc3c(c2)CCN(CCC2CCC(NC(=O)/C=C/c4ccc(F)cc4)CC2)CC3)no1 (centres undefined) | inactive | inactive | inactive | inactive | inactive | inactive | inactive | inactive | inactive | inactive | inactive | inactive | 0.266 µM (active) | – | inactive | inactive | inactive | inactive | inactive | – |
| O=c1cccc[nH]1 | inactive | inactive | inactive | inactive | inactive | inactive | – | inactive | inactive | inactive | inactive | inactive | inactive | inactive | inactive | inactive | inactive | inactive | inactive | inactive |
| C=C(CC)C(=O)c1ccc(OCC(=O)O)c(Cl)c1Cl | inactive | 24.2 µM (active) and 29.8 µM (active) | inactive | inactive | inactive | inactive | inactive | inactive | inactive | – | – | – | – | – | – | – | inactive | inactive | inactive | – |
| CC(C)C(=O)OC(=O)C(C)C | inactive | inactive | inactive | inactive | inactive | inactive | inactive | – | inactive | inactive | inactive | inactive | – | inactive | inactive | – | inactive | inactive | – | – |
| Nc1ccc([N+](=O)[O-])c(C(F)(F)F)c1 | inactive | inactive | inactive | inactive | inactive | inactive | inactive | inactive | – | – | inactive | inactive | inactive | inactive | inactive | inactive | – | inactive | inactive | – |
| O=C(O)/C=C/c1ccc(Cn2ccnc2)cc1 | inactive | inactive | inactive | inactive | inactive | inactive | inactive | inactive | inactive | inactive | inactive | inactive | inactive | inactive | inactive | inactive | inactive | inactive | inactive | – |
| FC(F)(F)C(Cl)(Cl)Cl | inactive | inactive | inactive | inactive | inactive | inactive | inactive | inactive | inactive | inactive | inactive | inactive | inactive | inactive | inactive | inactive | – | inactive | inactive | – |
| O=[N+]([O-])c1cncn1CCN1CCOCC1 | inactive | inactive | inactive | inactive | inactive | inactive | inactive | inactive | inactive | inactive | inactive | inactive | inactive | inactive | inactive | inactive | inactive | inactive | inactive | – |
| C/C(Cl)=C/CCl | inactive | inactive | inactive | inactive | inactive | inactive | inactive | inactive | inactive | inactive | inactive | inactive | inactive | inactive | inactive | inactive | inactive | inactive | inactive | – |
| CC(=O)/C=C/C1C(C)=CCC(C)C1(C)C (centres undefined) | inactive | inactive | inactive | inactive | inactive | inactive | inactive | inactive | inactive | inactive | inactive | inactive | – | inactive | inactive | inactive | inactive | inactive | inactive | – |
| Oc1ccccc1O | inactive | inactive | inactive | inactive | inactive | inactive | inactive | inactive | – | – | – | – | – | – | inactive | inactive | inactive | inactive | inactive | – |
| CC1COc2ccccc2N1 (centres undefined) | inactive | 54.5 µM (active) | inactive | inactive | inactive | inactive | inactive | inactive | inactive | inactive | inactive | inactive | inactive | inactive | inactive | inactive | inactive | inactive | inactive | – |
| CC(C)CC(=O)O | inactive | inactive | inactive | inactive | inactive | inactive | inactive | inactive | inactive | inactive | inactive | inactive | inactive | inactive | inactive | inactive | – | inactive | inactive | – |
| CCCCCCCCCCCC[N+](C)(C)CCCS(=O)(=O)[O-] | inactive | inactive | inactive | inactive | inactive | inactive | inactive | inactive | inactive | inactive | inactive | inactive | 33.8 µM (active) | inactive | inactive | inactive | inactive | inactive | inactive | – |
| O=C(O)c1ccccc1[N+](=O)[O-] | inactive | inactive | inactive | inactive | inactive | inactive | inactive | inactive | inactive | inactive | inactive | inactive | inactive | inactive | inactive | inactive | inactive | inactive | inactive | – |
